Laboratory results published in publication PMC4336329 (PLoS ONE, 2015).
The whole screen tested about 310,000 compounds, of which about 14,000 (4.5%) showed an effect of 50% or more. Effects have a minus sign here. The sample as a whole holds a higher share of strong results than the screen did.

Biological target: human ether-à-go-go-related gene (hERG) potassium channel (human, UniProt Q12809)
Test: primary screen, population patch clamp on CHO cells stably expressing hERG; higher = less effect of the substance
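Further: peak tail current of the secondary pulse compared with the same well before compound.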

human ether-à-go-go-related gene (hERG) potassium channel, sequence (Q12809 whole entry, looked up): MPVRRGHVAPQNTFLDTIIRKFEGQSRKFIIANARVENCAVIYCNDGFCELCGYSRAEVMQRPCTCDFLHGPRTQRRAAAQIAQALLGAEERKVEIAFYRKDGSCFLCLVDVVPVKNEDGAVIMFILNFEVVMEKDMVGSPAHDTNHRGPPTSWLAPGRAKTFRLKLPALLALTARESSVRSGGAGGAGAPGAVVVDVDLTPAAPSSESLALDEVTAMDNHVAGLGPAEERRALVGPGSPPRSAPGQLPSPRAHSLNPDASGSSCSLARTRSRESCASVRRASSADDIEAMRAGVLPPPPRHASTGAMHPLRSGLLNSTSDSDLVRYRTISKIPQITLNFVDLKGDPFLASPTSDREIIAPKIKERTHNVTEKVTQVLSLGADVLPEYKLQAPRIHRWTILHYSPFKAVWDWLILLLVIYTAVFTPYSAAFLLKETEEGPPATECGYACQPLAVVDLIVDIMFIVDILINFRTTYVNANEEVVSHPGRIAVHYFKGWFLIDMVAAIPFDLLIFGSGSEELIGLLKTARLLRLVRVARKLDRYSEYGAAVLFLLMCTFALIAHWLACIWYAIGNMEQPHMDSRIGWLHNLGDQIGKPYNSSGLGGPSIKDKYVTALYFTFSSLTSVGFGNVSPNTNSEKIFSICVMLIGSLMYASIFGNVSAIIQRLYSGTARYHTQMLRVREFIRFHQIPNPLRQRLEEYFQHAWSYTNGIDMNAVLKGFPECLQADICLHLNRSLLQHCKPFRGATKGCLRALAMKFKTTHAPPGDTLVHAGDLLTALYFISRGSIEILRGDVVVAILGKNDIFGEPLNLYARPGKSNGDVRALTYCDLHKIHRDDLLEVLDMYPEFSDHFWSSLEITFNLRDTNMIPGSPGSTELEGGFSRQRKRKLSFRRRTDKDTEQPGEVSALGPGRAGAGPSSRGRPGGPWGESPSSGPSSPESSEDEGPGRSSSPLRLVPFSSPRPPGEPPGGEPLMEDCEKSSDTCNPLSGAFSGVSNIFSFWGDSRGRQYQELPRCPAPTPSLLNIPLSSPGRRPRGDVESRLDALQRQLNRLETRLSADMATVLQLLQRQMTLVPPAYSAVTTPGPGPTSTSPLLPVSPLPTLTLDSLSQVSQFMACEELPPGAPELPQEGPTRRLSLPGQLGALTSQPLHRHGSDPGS

Row | Structure (SMILES) | hERG current change (%, negative = inhibition) at 10uM [%]
1 | CCCCNCCCOc1cc(Cl)ccc1Cl.O=C(O)C(=O)O | -54.3
2 | CC(=O)NC1=C(NC2CCS(=O)(=O)C2)C(=O)c2ccccc2C1=O (centres unmarked) | 18.4
3 | Cc1cc(NS(=O)(=O)c2ccc(NC(=O)c3ccc(Cl)cc3Cl)cc2)no1 | 24.4
4 | O=c1oc2ccccc2c2c1nnn2CCO | 8.06
5 | Cc1ccc(C(c2sc3nc(C)nn3c2O)N2CCN(C(=O)c3ccco3)CC2)cc1 (centres unmarked) | -31.4
6 | Cc1cc(OCc2cc(C(=O)N(C)C3CCOCC3)no2)cc(C)c1Cl | -13.5
7 | O=C(NCCCN1CCCC1=O)C1CCN(S(=O)(=O)c2c(Cl)cccc2Cl)CC1 | -0.379
8 | Cl.Cn1cccc1CNCCc1ccccc1 | -1.74
9 | COc1ccc(Cl)c2sc(N(CCN(C)C)C(=O)CCS(=O)(=O)c3ccc(C)cc3)nc12.Cl | -7.51
10 | CC(OC(=O)CN1C(=O)NC2(CCCC2)C1=O)C(=O)Nc1cccc(Cl)c1 (centres unmarked) | -15.3
11 | CCN(CC)CCOC(=O)/C=C/c1ccccc1.Cl | -12.4
12 | CCCCN(CC)CCCNC(=O)c1cn(CC)c2ccc(S(=O)(=O)N3CCc4ccccc4C3)cc2c1=O | -74.9
13 | CCN1CCN(C(c2cccnc2)c2cc(Cl)c3cccnc3c2O)CC1 (centres unmarked) | -72.4
14 | COc1cc(NC(=O)CS(=O)(=O)c2ccccc2)cc(OC)c1OC | 11.3
15 | CCOc1ccc(/C=C/C(=O)N(C)CC(=O)Nc2cccc(F)c2)cc1OCC | 10.6
16 | O=C(CSc1nc2ncccc2[nH]1)Nc1ccc2c(c1)OCO2 | 9.63
17 | Cc1csc(C(C)NC(=O)c2ccc(OC3CCN(CCc4ccccc4)CC3)cc2)n1 (centres unmarked) | -66.2
18 | Cc1cc(C)cc(OCC(=O)NC2CCCc3ccccc32)c1 (centres unmarked) | -1.2
19 | CCOc1ccc(Cc2nnc(N)s2)cc1OCC | -6.21
20 | c1cncc(-c2nc(NCC3CCCO3)c3ccccc3n2)c1 (centres unmarked) | 7.02
21 | COCC(=O)Nc1ccc(S(=O)(=O)Nc2ccccn2)cc1 | 17.8
22 | CC(C)CC(NS(=O)(=O)OCC(Cl)(Cl)Cl)c1ccccc1 (centres unmarked) | 1.57

Row | Structure (SMILES) | hERG current change (%, negative = inhibition) at 10uM [%]
23 | O=C(COC(=O)CCNS(=O)(=O)c1cccc(C(F)(F)F)c1)NC(=O)NC1CCCCC1 | -14.4
24 | CO/N=C/CC(=O)Nc1ccc(F)cc1F | 13.3
25 | CCN(CC(=O)Nc1c(F)cccc1F)C(=O)c1cccnc1SC | 6.33
26 | COc1cccc(CC(=O)OCC(=O)N(C)CC(=O)Nc2ccc(F)cc2)c1 | -9.44
27 | CCOc1ccc2nc(NC3=NC(C)(C)C=C(C)N3)nc(C)c2c1 | -47.8
28 | CN1CCN(C(=O)c2ccc(C3SCC(=O)N3Cc3ccco3)cc2)CC1 (centres unmarked) | 6.13
29 | CCN(CC)S(=O)(=O)c1cc(-c2nnc(-c3ccc(Br)cc3)o2)ccc1Br | 12.7
30 | O=C1COc2ccc(C(=O)COC(=O)Cc3ccccc3)cc2N1 | -13
31 | COc1ccc(Nc2nc(N)nc(CN3CCC(C)CC3)n2)cc1 | -75.4
32 | N#Cc1nc(-c2ccc([N+](=O)[O-])cc2)oc1N1CCCCC1 | 14.5
33 | Cc1cc(C)c(C)c(S(=O)(=O)NCCCN2CCOCC2)c1C | 13.6
34 | Cc1ccc(Nc2cccccc2=O)cc1 | -4.5
35 | CCn1c(CSCc2ccc(F)cc2)nnc1SCC(=O)N1CCN(c2ccccc2)CC1 | -58.6
36 | CCOc1ccc(-c2nnc(SCc3nc4ccccc4[nH]3)n2N)cc1 | -34.3
37 | Cc1nnc(SCc2ccc(Cl)cc2)n1CC1CCCO1 (centres unmarked) | -3.26
38 | O=C(Cc1ccccc1)N1CCN(S(=O)(=O)c2ccc([N+](=O)[O-])cc2)CC1 | -64
39 | CCOc1ccc(-c2csc3nc[nH]c(=O)c23)cc1 | 14.9
40 | COc1cccc(/C=C2\SC(=S)N(CC(=O)N(C)C3CCS(=O)(=O)C3)C2=O)c1 (centres unmarked) | 1.18
41 | CCOC(=O)c1ccc(-[n+]2c(-c3ccccc3)cc(-c3ccccc3)cc2-c2ccccc2)cc1.[O-][Cl+3]([O-])([O-])[O-] | -77.9
42 | Br.COc1ccc(C2=CSC3=NCCN23)cc1F | -13.9
43 | COc1ccc(/C(O)=C2/C(=O)C(=O)N(c3ccccn3)C2c2ccc(F)cc2)cc1 (centres unmarked) | 35.2
44 | OCCC1CN(Cc2nc3c(s2)CCCC3)CCN1CCc1ccccc1 (centres unmarked) | -61.4

Row | Structure (SMILES) | hERG current change (%, negative = inhibition) at 10uM [%]
45 | CN(C)CCCN(C(=O)c1ccc(S(=O)(=O)N2CCc3ccccc3C2)cc1)c1nc2c(F)cccc2s1.Cl | 4.85
46 | O=[N+]([O-])c1ccc(-[n+]2c(-c3ccccc3)cc(-c3ccccc3)cc2-c2ccccc2)cc1.[O-][Cl+3]([O-])([O-])[O-] | 4.73
47 | COc1ccc(COC(=O)C2=C(C)NC(=O)NC2c2ccc(O)c(OC)c2)cc1 (centres unmarked) | -3.97
48 | COc1ccc(CCNC(=O)C2CCN(Cc3nc(-c4cccc(Cl)c4)oc3C)CC2)cc1OC | -85.2
49 | CC(NCCC(Cc1ccccc1)c1ccco1)c1ccccc1 (centres unmarked) | -22
50 | Cn1cc(CN2CCC(C(=O)N3CCCCC3)CC2)c(-c2ccccc2F)n1 | 4.1
51 | N=c1c(C(=O)NC2CCCCC2)cc2c(=O)n3ccccc3nc2n1Cc1ccccc1 | -69.8
52 | COc1cc(/C=C/C(=O)O)cc(OC)c1O | 2.08
53 | CCN(CC(=O)NCc1ccc(F)cc1)C(=O)/C=C/c1ccc(OC)cc1 | -48
54 | CCOc1ccccc1C(=O)Nc1ccsc1C(=O)OC | -0.813
55 | O=c1[nH]c(=O)n(CCc2ccc(F)cc2)c(O)c1C=NCCCN1CCOCC1 | -17.7
56 | COc1ccc(NC(=O)CN(C)CCOc2ccc(Cl)cc2)cc1OC.O=C(O)C(=O)O | -17.4
57 | O=[N+]([O-])c1ccccc1S(=O)(=O)NCCc1ccncc1 | 14.9
58 | COc1ccc(OC)c(CNC(=O)CCn2c(=O)c3cccn3c3ccc(F)cc32)c1 | -62.2
59 | CCOC(=O)c1ccc(NC(=S)N(Cc2cccnc2)Cc2ccco2)cc1 | -53.2
60 | C=CCSc1nnc2nc3c(nn12)c1cc(C)ccc1n3CC=C | -55.1
61 | CCCC(=O)N1CCN(c2nc(CC(C)C)c3c(c2C#N)CCC3)CC1 | -53
62 | COc1cccc(CN(C)CC(=O)NCc2ccccc2Cl)c1 | -5.14
63 | O=C1N(C2CCCC2)C[C@@H]2C[C@@H](c3cccn3-c3nccs3)N3CCC[C@@]123 | -66.6
64 | Cl.OCCNc1nc2ccccc2n1CCN1CCCCC1 | -30.4
65 | O=C(O)c1ccc(CSc2nnc(-c3cccnc3)n2-c2ccc(Br)cc2)cc1 | 15.1
